# Laboratory results taken from PubChem BioAssay.
# Several values for one entry are separate records, joined by “and”; a condition that tells them apart may be missing. Identical values can stand only once. Results filed as inconclusive are left out. Activity calls are given as the source filed them.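 Rule for the calls, unless noted: active = normalized viability below 100% at a tested concentration; inactive = the rest.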
# What was measured:
# [1] = viability loss in pontine glioma line – cell-based, SU-DIPG-XIII, MIPE5.0, CellTiter-Glo, qHTS, dose response (AID 1347064; cut-off not given, nearly all actives have AC50 up to about 23 µM;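 for AC50: cells exposed to compound for 48 hours before the viability read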); details: CellTiter-Glo ATP luminescence
# [2] = viability loss in pontine glioma line – cell-based, SU-DIPG-XXV, MIPE5.0, CellTiter-Glo, qHTS, dose response (AID 1347065; cut-off not given, nearly all actives have AC50 up to about 26 µM;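 note: cells exposed to compound for 48 hours before ATP readout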); details: CellTiter-Glo ATP luminescence
# [3] = viability loss in pontine glioma line – cell-based, JHH-DIPG-1, MIPE4.0, CellTiter-Glo, qHTS, dose response (AID 1347062; cut-off not given, nearly all actives have AC50 up to about 27 µM); details: JHH-DIPG-1 viability, CellTiter-Glo ATP luminescence
# [4] = growth inhibition of DIPG cells – cell-based, MIPE5.0 library, qHTS (AID 1347068; cut-off not given, nearly all actives have IC50 up to about 30 µM); details: SU-DIPG-XXV viability
# [5] = viability loss with induced miR-34 in A549 – imaging, A549 dox-inducible miR-34, nuclei and caspase counts, primary screen (AID 1347080;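 active = compounds whose cell count with miR-34 switched on is under 0.7 times the count with it off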); details: A549 miR-34 inducible, Hoechst nuclei count, 48 h
# [6] = blockers of cellular phospholipid synthesis – cell-based, LOPAC library, screen 4, primary screen (AID 1347384; call rule not given here); details: animal cells, phospholipid biosynthesis inhibition screen; at 10 µM
# [7] = MELAS cybrid and Rieske KO viability enhancers – cell-based, MELAS cybrids, Rieske KO mouse fibroblasts, CellTiter-Glo, primary screen (AID 1508586;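 active = mean z-score across replicates of 1.96 or higher in either the MELAS or the Rieske mutant cell line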;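 note: z relative to plate mean and SD of compound and empty wells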); details: low glucose
# [8] = galactose survival enhancers in mitochondrial complex I cybrids – cell-based, galactose medium, ATP luminescence, primary screen (AID 1645843;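 active = z-score of at least 1.8 in each of two replicates, scored against plate mean and spread of sample wells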;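 note: positive z means more ATP and so rescue of galactose-driven cybrid death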); details: complex I mutant cybrid cells, 72 h, stronger effect = higher value
# [9] = viability loss in pontine glioma line – cell-based, SU-DIPG-IV, MIPE4.0, CellTiter-Glo, qHTS, dose response (AID 1347063; cut-off not given, nearly all actives have AC50 up to about 30 µM;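 note: compound exposure lasted 48 hours before the viability readout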); details: CellTiter-Glo ATP luminescence
# [10] = JHH-DIPG-1 glioma cell viability, MIPE5.0 library, CellTiter-Glo luminescence, qHTS (AID 1347067; cut-off not given, nearly all actives have AC50 up to about 26 µM;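 note: cells exposed to compound for 48 hours before readout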); details: JHH-DIPG-1 glioma viability, CellTiter-Glo ATP luminescence
# [11] = drug combination growth inhibition, ovarian cancer – cell-based, oncology-focused library, rucaparib conditional, profiling panel (AID 1508598); details: patient-derived ovarian cancer cells, CellTiter-Glo viability, 144 h, stronger effect = lower value
# [12] = compounds altering HSF1 focus formation in cells – imaging, Selleck Cancer Library (AID 1347162; in the data active = plate-normalised HSF1 focus index below about 0.46); details: human cells, HSF1 nuclear foci imaging, at 10 µM; SSMD: measured here: HSF1 foci SSMD mean; cell count: measured here: cell number; plate-normalised HSF1 focus index: stronger effect = lower value
# [13] = growth inhibition of DIPG cells – cell-based, MIPE4.0 library, CellTiter-Glo luminescence, qHTS (AID 1347066; cut-off not given, nearly all actives have AC50 up to about 30 µM;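 note: cells exposed to compound for 48 hours before readout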); details: SU-DIPG-VI viability, CellTiter-Glo ATP luminescence
# [14] = stronger effect = lower value, cell number ratio, induced over uninduced
# [15] = measured here: relative caspase fold change +Dox/-Dox
# [16] = measured here: total cells with miR-34 induction, stronger effect = lower value
# [17] = measured here: total cells without miR-34 induction
# [18] = MELAS cybrid survival, CellTiter-Glo 48 h, stronger effect = higher value
# [19] = Rieske KO mouse fibroblast survival, CellTiter-Glo 72 h
# [20] = at 0.000305 µM, OCI-C5x cells, with rucaparib 10 µM, 100% = cells with rucaparib alone
# [21] = at 0.000305 µM, OCI-C5x cells, without rucaparib
# [22] = at 0.000305 µM, OCI-P5x cells, with rucaparib 20 µM, 100% = cells with rucaparib alone
# [23] = at 0.000305 µM, OCI-P5x cells, without rucaparib
# [24] = at 0.00122 µM, OCI-C5x cells, with rucaparib 10 µM, 100% = cells with rucaparib alone
# [25] = at 0.00122 µM, OCI-C5x cells, without rucaparib
# [26] = at 0.00122 µM, OCI-P5x cells, with rucaparib 20 µM, 100% = cells with rucaparib alone
# [27] = at 0.00122 µM, OCI-P5x cells, without rucaparib
# [28] = at 0.00488 µM, OCI-C5x cells, with rucaparib 10 µM, 100% = cells with rucaparib alone
# [29] = at 0.00488 µM, OCI-C5x cells, without rucaparib
# [30] = at 0.00488 µM, OCI-P5x cells, with rucaparib 20 µM, 100% = cells with rucaparib alone
# [31] = at 0.00488 µM, OCI-P5x cells, without rucaparib
# [32] = at 0.0195 µM, OCI-C5x cells, with rucaparib 10 µM, 100% = cells with rucaparib alone
# [33] = at 0.0195 µM, OCI-C5x cells, without rucaparib
# [34] = at 0.0195 µM, OCI-P5x cells, with rucaparib 20 µM, 100% = cells with rucaparib alone
# [35] = at 0.0195 µM, OCI-P5x cells, without rucaparib
# [36] = at 0.0781 µM, OCI-C5x cells, with rucaparib 10 µM, 100% = cells with rucaparib alone
# [37] = at 0.0781 µM, OCI-C5x cells, without rucaparib
# [38] = at 0.0781 µM, OCI-P5x cells, with rucaparib 20 µM, 100% = cells with rucaparib alone
# [39] = at 0.0781 µM, OCI-P5x cells, without rucaparib
# [40] = at 0.313 µM, OCI-C5x cells, with rucaparib 10 µM, 100% = cells with rucaparib alone
# [41] = at 0.313 µM, OCI-C5x cells, without rucaparib
# [42] = at 0.313 µM, OCI-P5x cells, with rucaparib 20 µM, 100% = cells with rucaparib alone
# [43] = at 0.313 µM, OCI-P5x cells, without rucaparib
# [44] = at 1.25 µM, OCI-C5x cells, with rucaparib 10 µM, 100% = cells with rucaparib alone
# [45] = at 1.25 µM, OCI-C5x cells, without rucaparib
# [46] = at 1.25 µM, OCI-P5x cells, with rucaparib 20 µM, 100% = cells with rucaparib alone
# [47] = at 1.25 µM, OCI-P5x cells, without rucaparib
# [48] = at 5 µM, OCI-C5x cells, with rucaparib 10 µM, 100% = cells with rucaparib alone
# [49] = at 5 µM, OCI-C5x cells, without rucaparib
# [50] = at 5 µM, OCI-P5x cells, with rucaparib 20 µM, 100% = cells with rucaparib alone
# [51] = at 5 µM, OCI-P5x cells, without rucaparib
smiles,measurement,setting,value
CNC(=O)c1c(C)oc2cc(Oc3ncnc4cc(OC)c(OC)cc34)ccc12,AC50,[1],9.34 µM (active)
same,AC50,[2],6.61 µM (active)
O=C(O)c1ccc(CCCc2ccc(OCCc3ccc(F)cc3)cc2)o1,outcome,[1],inactive
Cc1cc(Cl)ccc1OCCCC(=O)NO,outcome,[3],inactive
same,outcome,[4],inactive
same,fold change,[5]; [14],0.893 (inactive) and 0.9 (inactive)
same,fold change,[5]; [15],2.21 and 0.917
same,cell count,[5]; [16],6940 and 6970
same,cell count,[5]; [17],7770 and 7740
same,outcome,[6],inactive
same,z-score,[7]; [18],-0.389 (inactive)
same,z-score,[7]; [19],0.796
same,z-score,[8],0.555 (inactive)
CNc1nc(-c2ccc3c(N)n[nH]c3c2)cc(N2C[C@@H](C(=O)NC3CCCCC3)CC[C@H]2C)n1,AC50,[9],20.9 µM (active)
same,AC50,[1],18.6 µM (active)
same,AC50,[2],6.61 µM (active)
same,AC50,[10],14.8 µM (active)
same,viability,[11]; [20],103% (inactive)
same,viability,[11]; [21],113% (inactive)
same,viability,[11]; [22],103% (inactive)
same,viability,[11]; [23],106% (inactive)
same,viability,[11]; [24],124% (inactive)
same,viability,[11]; [25],115% (inactive)
same,viability,[11]; [26],97.7% (active)
same,viability,[11]; [27],102% (inactive)
same,viability,[11]; [28],116% (inactive)
same,viability,[11]; [29],111% (inactive)
same,viability,[11]; [30],100% (inactive)
same,viability,[11]; [31],104% (inactive)
same,viability,[11]; [32],119% (inactive)
same,viability,[11]; [33],115% (inactive)
same,viability,[11]; [34],92.7% (active)
same,viability,[11]; [35],96.7% (active)
same,viability,[11]; [36],117% (inactive)
same,viability,[11]; [37],120% (inactive)
same,viability,[11]; [38],102% (inactive)
same,viability,[11]; [39],98.2% (active)
same,viability,[11]; [40],107% (inactive)
same,viability,[11]; [41],113% (inactive)
same,viability,[11]; [42],91% (active)
same,viability,[11]; [43],91.1% (active)
same,viability,[11]; [44],112% (inactive)
same,viability,[11]; [45],122% (inactive)
same,viability,[11]; [46],90% (active)
same,viability,[11]; [47],93.4% (active)
same,viability,[11]; [48],67.5% (active)
same,viability,[11]; [49],155% (inactive)
same,viability,[11]; [50],22.3% (active)
same,viability,[11]; [51],84.2% (active)
O=C(Nc1cccnc1)N1CCC(Cc2cccc(Oc3ccc(C(F)(F)F)cn3)c2)CC1,outcome,[3],inactive
same,outcome,[4],inactive
same,fold change,[5]; [14],1.36 (inactive)
same,fold change,[5]; [15],0.837
same,cell count,[5]; [16],4250
same,cell count,[5]; [17],3120
same,SSMD,[12],3.05
same,cell count,[12],7690
same,plate-normalised HSF1 focus index,[12],1.19 (inactive)
same,z-score,[7]; [18],-0.261 (inactive)
same,z-score,[7]; [19],-0.332
same,viability,[11]; [20],111% (inactive)
same,viability,[11]; [21],123% (inactive)
same,viability,[11]; [22],110% (inactive)
same,viability,[11]; [23],110% (inactive)
same,viability,[11]; [24],108% (inactive)
same,viability,[11]; [25],129% (inactive)
same,viability,[11]; [26],111% (inactive)
same,viability,[11]; [27],99.8% (active)
same,viability,[11]; [28],128% (inactive)
same,viability,[11]; [29],120% (inactive)
same,viability,[11]; [30],112% (inactive)
same,viability,[11]; [31],102% (inactive)
same,viability,[11]; [32],116% (inactive)
same,viability,[11]; [33],118% (inactive)
same,viability,[11]; [34],105% (inactive)
same,viability,[11]; [35],102% (inactive)
same,viability,[11]; [36],114% (inactive)
same,viability,[11]; [37],117% (inactive)
same,viability,[11]; [38],103% (inactive)
same,viability,[11]; [39],102% (inactive)
same,viability,[11]; [40],117% (inactive)
same,viability,[11]; [41],117% (inactive)
same,viability,[11]; [42],106% (inactive)
same,viability,[11]; [43],98.4% (active)
same,viability,[11]; [44],134% (inactive)
same,viability,[11]; [45],129% (inactive)
same,viability,[11]; [46],100% (inactive)
same,viability,[11]; [47],96.3% (active)
same,viability,[11]; [48],126% (inactive)
same,viability,[11]; [49],124% (inactive)
same,viability,[11]; [50],87.1% (active)
same,viability,[11]; [51],85.5% (active)
CCNC(=O)Nc1ccc(Oc2ncnc(N)c2/C=N/OC)cc1Cl,outcome,[3],inactive
same,outcome,[13],inactive
same,outcome,[4],inactive
Cc1c(C)n(Cc2ccc(-c3ccccc3C(=O)O)cc2)c2ccc(C(=O)N[C@@H](C)c3ccc([N+](=O)[O-])cc3)cc12,AC50,[9],0.0372 µM (active)
COc1ccc(CCC(=O)Nc2nc3ccc(Cl)cc3s2)cc1OC,outcome,[3],inactive
same,outcome,[10],inactive
same,outcome,[4],inactive
same,fold change,[5]; [14],0.879 (inactive)
same,fold change,[5]; [15],0.345
same,cell count,[5]; [16],7570
same,cell count,[5]; [17],8610
same,z-score,[7]; [18],1.34 (inactive)
same,z-score,[7]; [19],-0.214
CN(C)C(=O)[C@H](O)[C@H](Cc1ccccc1)NC(=O)c1cc2cc(Cl)ccc2[nH]1,AC50,[9],4.18 µM (active)
same,outcome,[1],inactive
same,outcome,[2],inactive
same,outcome,[10],inactive
same,outcome,[4],inactive
same,fold change,[5]; [14],0.925 (inactive)
same,fold change,[5]; [15],1.42
same,cell count,[5]; [16],8280
same,cell count,[5]; [17],8950
same,outcome,[6],inactive
same,z-score,[8],3.02 (active)
